# VP16 counter = counter-screen for ROR gamma inhibitors: Gal4-VP16 reporter. Drosophila S2 Gal4-VP16 UAS-luciferase, luminescence, 20 h. Potency, µM (series often up to 53.6 µM), for the others: at the top dose activity, negative = inhibition, hits mostly inhibitors. 310,000 compounds, 3.5% hits. AID 2546;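 further: Gal4-VP16 expression switched on by copper sulfate through the metallothionein promoter; nearly all actives have a fitted effect of over 50% in size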
# KinaseGlo FLuc = blocks Kinase-Glo luciferase, a counter-screen artifact | Kinase-Glo luciferase, ATP luminescence, 8 min | Potency, µM (highest dose often 38.3 µM), for inactives: top-dose activity change, negative = inhibition, actives largely listed as inhibitors | 200,000 compounds, 0.28% hits | AID 1379; further: nearly all actives have a fitted effect of over 60% in size
#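 Inhibition of Kinase-Glo luciferase light generation was assessed at 10 uM ATP in pH 7.2 imidazole buffer, with luminescence measured after eight minutes at ambient temperature.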
# RORgamma inh = inhibitors of mouse ROR gamma transcriptional activity. Potency, µM (titrated, usually from 53.6 µM), for the others: at the top dose activity change, negative = inhibition, most hits filed as inhibitors. P51450. Drosophila S2 Gal4-RORgamma UAS-luciferase reporter, 20 h. 310,000 compounds, 5.4% hits; further: nearly all actives have a fitted effect of over 60% in size
# Target sequence (P51450 whole entry, looked up, the tested form may be a part): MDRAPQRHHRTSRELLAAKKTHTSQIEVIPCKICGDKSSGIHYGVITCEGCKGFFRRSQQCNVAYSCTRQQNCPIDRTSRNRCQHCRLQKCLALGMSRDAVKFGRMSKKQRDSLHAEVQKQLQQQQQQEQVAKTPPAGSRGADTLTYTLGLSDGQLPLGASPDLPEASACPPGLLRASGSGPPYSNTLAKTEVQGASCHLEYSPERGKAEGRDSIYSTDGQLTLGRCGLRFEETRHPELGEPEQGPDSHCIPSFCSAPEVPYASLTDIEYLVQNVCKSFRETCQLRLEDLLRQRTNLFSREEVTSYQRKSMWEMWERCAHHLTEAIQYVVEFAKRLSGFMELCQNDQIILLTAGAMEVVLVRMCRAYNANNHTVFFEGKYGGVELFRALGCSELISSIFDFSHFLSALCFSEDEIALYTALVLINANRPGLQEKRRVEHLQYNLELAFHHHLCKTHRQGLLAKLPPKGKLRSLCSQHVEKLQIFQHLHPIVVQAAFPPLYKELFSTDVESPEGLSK
#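 Read-out: Photinus luciferase luminescence; inhibitors lower reporter signal. Insect Schneider cells with Gal4-ROR gamma fusion under metallothionein promoter, UAS reporter; 700 uM final copper sulfate induction, 20 hr, ambient temperature.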
# Active calls of the source: *; ? = inconclusive; . = no result shown; [ ] = dose if it differs, or a comment. Rows were chosen to be rich in hits. Some 6.2% of all compounds tested hit in one or more screens of this group. The call rests on the fitted dose curve; in most records, active means well fitted curve in the direction sought with a large enough effect; inconclusive means small, poorly fitted or top-dose-only effect, or another doubt; inactive means no such curve, though single readings can be large; an effect the other way counts as inactive or inconclusive. On the % scale 0 is the no-effect control and ±100 the full control effect; potency means the concentration at half of the fitted maximal effect.
SMILES,VP16 counter,KinaseGlo FLuc,RORgamma inh
CCOC(=O)C1=C(C)NC(=O)NC1c1c(OCC(=O)N2CCCCC2)ccc2ccccc12 (stereo not given),11.9%,-9.0%,32.4%
Cc1cc(C)n(-c2nc3sc4c(c3c3nnc(SCC(N)=O)n23)CC(C)(C)OC4)n1,-3.9%,-1.6%,7.6%
O=C(Oc1ccc(C(=S)N2CCOCC2)cc1)c1cccc(Cl)c1,-19.6%,.,-20.9%
O=c1cc(COc2ccccc2[N+](=O)[O-])nc2sccn12,6.2%,.,-14.1%
O=C(/C=C/c1ccccc1)NCCSCc1ccccc1,12.6µM*,-0.5%,?
COc1ccc(N2CCN(C(CNC(=O)C(=O)NCCc3c[nH]c4ccccc34)c3ccco3)CC2)cc1 (stereo not given),-15.1%,-0.1%,29.5%
COc1ccc(-c2c[n+]3c(n2-c2ccccc2)CCCCC3)cc1,?,3.2%,?
COc1cc(C)c(NC(=S)NCCCN2CCOCC2)cc1OC,9.6%,7.5%,-4.2%
CC(=O)c1ccc(NC(=S)N2c3ccccc3CC2C)cc1 (stereo not given),0.2%,5.3%,?
Cc1ccc(C)c(NC(=O)CCc2nnc3ccc(NCc4ccco4)nn23)c1,-13.6%,.,-0.3%
CNC(=O)c1[nH]cnc1C(=O)Nc1ccc(C)cc1,4.47µM*,-3.3%,3.98µM*
O=C1OC(O)C(C(Cl)Cl)=C1Cl (stereo not given),2.82µM*,.,2.24µM*
CN1CCN(c2ncc3nc(CCc4ccccc4)c(=O)n(CCC#N)c3n2)CC1,-7.6%,-1.8%,-11.2%
Cc1ccc(OCCCC(=O)NCc2ccco2)c(C)c1,4.8%,1.5%,32.5%
CCn1c(NC(=S)Nc2ccccc2)nc2ccccc21,2.82µM*,-2.0%,4.47µM*
O=C1[C@H]2[C@H]3[C@H](O)[C@H](O)C/C(=N/OC[C@@H](O)COCc4ccco4)[C@H]3CC[C@@H]2C(=O)N1C[C@@H]1CCCO1,1.6%[10 µM],.,-5.4%[10 µM]
Cc1noc(C)c1-c1ccc2ncnc(NCc3ccccc3C(F)(F)F)c2c1,-24.6%,.,-26.6%
COc1ccc2nc(C)cc(SCC(=O)NNC(=O)COc3ccc(C)cc3)c2c1,-21.5%,3.0%,-16.8%
O=C(Nc1nnc(-c2ccccc2)o1)c1nc2ccccc2s1,-0.6%,.,-34.0%
CS(=O)(=O)N(CC(=O)NCCSCc1ccccc1)c1ccccc1Br,-15.9%,.,21.5%
CC1=C(C(=O)Nc2ccccc2F)C(c2cccs2)NC(=S)N1 (stereo not given),-10.5%[10 µM],1.6%,-33.0%
CC(C)P(=O)(c1cccc(C(=O)O)c1)C(C)C,-1.8%,1.5%,-13.5%
CC(Sc1nc2c(cc1C#N)CCCCC2)C(=O)O (stereo not given),-5.1%,2.4%,-1.3%
Cc1cc(Cl)ccc1NC(=S)NC(C)(C)C,15.8µM*,0.6%,2µM*
COc1ccc(/C=C2\CCCc3c2nc2ccccc2c3C(=O)O)cc1OC,6.0%,.,5.8%
SMILES,VP16 counter,KinaseGlo FLuc,RORgamma inh
Cc1ccc2nc(NC(=O)CSCC(=O)OCC(=O)c3ccc(Br)cc3)sc2c1,3.16µM*,-0.7%,3.16µM*
CCOC(=O)c1c(C)[nH]c(C(=O)OCC(=O)Nc2cc(Cl)ccc2OC)c1C,-8.5%,-3.8%,41.5%
CN(CCc1ccc(Cl)c(Cl)c1)C[C@@H](O)COc1ccc(NS(C)(=O)=O)cc1,2.5%,2.1%,-12.6%
COC(=O)Cn1c(CN(C)Cc2ccccc2)nc2c1c(=O)n(C)c(=O)n2C,12.6µM*,.,?
CNC(=S)N/N=C/c1cn(CCOc2ccc(OC)cc2)c2ccccc12,3.16µM*,-1.1%,2.24µM*
COc1cc(C(=O)O[C@H]2C/C(C)=C/CC/C(C)=C/[C@@H](O)C2C(C)C)ccc1O (stereo not given in full),-22.1%,.,6.9%
CCOC(=O)Cc1cc(=O)n2[nH]c(-c3ccccc3)c(-c3ccccc3)c2n1,3.6%,-0.5%,?
O=c1c(O)c(-c2ccc(O)c(O)c2)oc2ccccc12,-24.2%,-2.8%,?
N#CCC(=O)NNC(=S)NC(=O)C(c1ccccc1)c1ccccc1,-7.4%,-4.4%,-7.8%
COc1ccc(Cc2cnc(N)nc2N)cc1OC,0.1%,.,3.6%
N/C(Cc1ccc([N+](=O)[O-])cc1)=N\OC(=O)C(c1ccccc1)c1ccccc1,10µM*,.,?
COc1ccc(-c2noc(-c3ccccc3-c3ccccc3)n2)cc1,12.0%,0.2%,15.8µM*
CCOC(=O)C1CCN(c2ccc(-c3cccs3)nn2)CC1,-0.1%,.,3.8%
COc1ccc(Nc2nc(-c3ccccc3)nc3ccccc23)cc1S(=O)(=O)N1CCOCC1,-21.6%,.,?
Cc1ccc(NC(=S)NNC(=O)CCn2cc(C)cn2)cc1,1.41µM*,.,0.282µM*
CSC1=NCCN1C(=O)C12CC3CC(CC(C3)C1)C2,-17.2%,-1.9%,2.5%
CCC(C)(C)NC(=O)CCCSc1nc2ccccc2s1,-50.9%,-2.4%,-40.4%
O=C(Nc1nc2ccccc2[nH]1)c1ccc([N+](=O)[O-])cc1,?,-21.5%,3.16µM*
Cc1ccc(C(=O)Nc2ccccc2C(=O)NCC2CCCO2)cc1 (stereo not given),-3.7%,.,2.9%
Cc1ccc(CC(=O)N/N=C/c2ccc3c(c2)OCO3)cc1,10.7%,-1.1%,?
COc1ccc(N(CC(=O)NCCc2ccc(OC)c(OC)c2)S(=O)(=O)c2c(C)noc2C)cc1,1.6%,.,-1.7%
COc1ccc(Nc2ccc3c(c2)=NC2(CCCCC2)[N+]=3[O-])cc1,11.2µM*,?,11.2µM*
Cc1cccc(-n2c(C)cc(/C=N/NC(=O)c3ccc(CN4CCOCC4)cc3)c2C)c1,-4.4%[0.365 µM],-0.6%,10µM*
COC(=O)c1cc(S(=O)(=O)Nc2ccsc2C(=O)OC)oc1C,7.4%,.,34.7%
Cc1ccc(NC(=O)CCn2nnc3ccccc32)cc1,-12.9%,3.2%,10.9%
SMILES,VP16 counter,KinaseGlo FLuc,RORgamma inh
CC(O)[C@H]1CNC(=S)N1CCc1cccc(F)c1 (stereo not given in full),-13.0%,.,-0.1%
CC(Oc1ccc(F)cc1F)C(=O)NNC(=S)NCC1CCCO1 (stereo not given),?,.,11.2µM*
CC(C)(C)NC(=O)c1cc(F)c(F)cc1Cl,0.6%,-3.8%,8.3%
CCCC[C@@H]1CNC(=S)N1CCC12CC3CC(CC(C3)C1)C2,3.16µM*,.,0.562µM*
Clc1cccc(N/N=C(\Cc2nc3ccccc3[nH]2)c2ccccc2)c1,-89.2%,-2.2%,17.8µM*
COc1ccc(-c2cc(C(F)(F)F)nc(N)n2)cc1,9.0%,3.9%,-1.8%
Cc1cc(C)c(C#N)c(SCC(=O)Nc2ccc(S(=O)(=O)Nc3ncccn3)cc2)n1,12.6µM*,.,8.91µM*
Cc1ccc2c(Br)cc(Br)c(O)c2n1,0.708µM*,.,0.251µM*
O=C(NNC(=O)c1cccnc1)Nc1cccc(Cl)c1Cl,-2.1%,.,12.0%
COc1ccc(C(=O)Nc2nnc(C3=COCCO3)o2)cc1OC,1.78µM*,.,1.58µM*
CCCCN(CC)C(=O)Cn1nc(Cc2ccncc2)c2ccccc2c1=O,3.1%,.,-1.0%
Cc1cc(C2=NNC(=NC3CC3)SC2)c(C)n1-c1ccccc1,6.31µM*,?,2.51µM*
Cc1cccc(C(=O)N2CCCCCC2)c1,2.3%,-1.0%,-0.3%
Cc1csc(NC(=O)c2ccccc2)n1,-14.2%,.,-80.7%
O=C(O)Cn1cc(C(=S)N2CCCCC2)c2ccccc21,-14.0%,1.0%,4.9%
CCCCCCc1cc2cc(C(=O)OCC)c(=O)oc2cc1O,0.3%,.,-7.3%
COc1ccc(NC(=O)N2CC[C@@]3(CCCN(C(=O)c4ccncc4)C3)C2)cc1,-2.1%,-2.6%,22.4%

# Assay outcomes from PubChem.
